In all, about 13,000 compounds went through this assay and about 3,200 (25%) showed an effect of 50% or more. Some of the results follow.
Each compound was assayed on P. falciparum stage V gametocytes. Conditions: 48 h, 5 µM; inhibitor.
Design: BacTiter-Glo ATP luminescence viability of purified stage V gametocytes in 384-well plates, per cent inhibition versus DMSO
`O=C(/C=C/c1ccc(Cl)c(Cl)c1)NCCCCCN1CCC(NC(=O)Nc2cc(Cl)ccc2Cl)CC1` [TCMDC-135726] was tested, and the “% Inhibition” value was -46.31%.
With `CN1CCN(CCCN(Cc2ccc(-c3ccc(CNC4CCCC4)cc3)cc2)C(=O)CCC2CCCC2)CC1` [TCMDC-140560] the “% Inhibition” value was 99.06%.
With `CCc1ccc(C(=O)Nc2cccc(CN3CCCN(Cc4ccc(O)cc4)CC3)c2)cc1` [TCMDC-141884] the “% Inhibition” value was 21.35%.
For `O=S(=O)(NCCN1CCCC1)c1cccc(-c2cccc(CNCc3ccc(F)cc3)c2)c1` [TCMDC-132276], the “% Inhibition” value was 98.39%.
`Cc1cc(N[C@@H](Cc2ccccc2)C(=O)NC2CCCC2)nc(NCCc2cccs2)n1` [TCMDC-134811] was tested, and the “% Inhibition” value was 53.29%.
For `O=C(/C=C/c1ccc(Cl)c(Cl)c1)NCCCCCCN1CCCN(C(=O)Nc2ccc(F)c(F)c2)CC1` [TCMDC-135938], the “% Inhibition” value was -42.76%.
`O=C(Nc1cccc(-c2csc(-c3ccccc3)n2)c1)c1cccs1` [TCMDC-123904] was tested, and the “% Inhibition” value was 22.98%.
`CN(C(=O)c1ccccc1)C1c2cc(C#N)ccc2OC(C)(C)C1O` (stereo not drawn) [TCMDC-131573] was tested, and the “% Inhibition” value was -17.79%.
In the case of `CCOC(=O)CCCc1cc(NC2CCN(C)CC2)nc(Nc2ccc(C)cc2)n1` [TCMDC-134016], the “% Inhibition” value was -52.81%.
For `CC(C)(CNCc1ccc(F)c(F)c1)c1nc(-c2ccc(Cl)c(O)c2)c(-c2ccncc2)[nH]1` [TCMDC-140672], the “% Inhibition” value was -67.6%.
`N#Cc1ccc2c(c1)CCN(CCC1CCC(NC(=O)c3ccc(-c4ccccn4)s3)CC1)CC2` (centres unmarked) [TCMDC-139840] was tested, and the “% Inhibition” value was -69.85%.
`CCN(CC)CCN(Cc1ccc(-c2ccc(C(F)(F)F)cc2)cc1)C(=O)Cn1c(CCc2ccc(F)c(F)c2F)nc(=O)c2ccc(F)cc21` [TCMDC-141072] was tested, and the “% Inhibition” value was 19.94%.
In the case of `Cc1cc(C(=O)CN2C(=O)NC(C)(c3ccc4ccccc4c3)C2=O)c(C)n1Cc1ccco1` (centres unmarked) [TCMDC-125044], the “% Inhibition” value was -21.37%.
`CCN(CC)CCNC(=O)c1ccc(NC(=O)c2cc3c(C)nn(-c4ccc(Cl)cc4)c3s2)cc1` [TCMDC-124020] was tested, and the “% Inhibition” value was 26.74%.
With `Clc1nc2ccccn2c1C=Cc1ccc2ccccc2n1` [TCMDC-125327] the “% Inhibition” value was -7.636%.
`Cc1[nH]c2c(NCc3ccc(F)cc3)nccc2c1C` [TCMDC-132310] was tested, and the “% Inhibition” value was 15.19%.
`O=C(Nc1ccc(N2CCN(c3ncccc3C(F)(F)F)CC2)nc1)c1cccs1` [TCMDC-125784] was tested, and the “% Inhibition” value was 10.79%.
For `CC1(C)N=C(N)N=C(N)N1CCc1ccccc1` [TCMDC-125516], the “% Inhibition” value was 9.542%.
In the case of `COc1cc(Cl)c(C)cc1N(Cc1ccccc1-c1ccccc1)S(=O)(=O)c1ccc(C(F)(F)F)cc1` [TCMDC-141750], the “% Inhibition” value was -7.334%.
`O=S(=O)(NCCN1CCCC1)c1ccc(-c2ccc(CNC3Cc4ccccc4C3)cc2)cc1` [TCMDC-132229] was tested, and the “% Inhibition” value was 60.05%.
With `COc1ccc2nc(NC3=NC(c4ccccn4)(c4ccccn4)C(=O)N3C)[nH]c2c1` [TCMDC-139288] the “% Inhibition” value was 10.34%.
`CCN(CC)CCN(Cc1ccc(-c2ccc(C(F)(F)F)cc2)cc1)C(=O)c1ccc(-c2ccc(NC(=O)OC)cc2C)cc1` [TCMDC-141558] was tested, and the “% Inhibition” value was 93.92%.
For `O=C(NCCCN1CCC(NC(=O)c2ccc(-c3cccnc3)cc2)CC1)c1ccc(Cl)c(Cl)c1` [TCMDC-133357], the “% Inhibition” value was 16.57%.
In the case of `Cc1ccc(Oc2cnn(C)c(=O)c2Nc2cccc(C(=O)NCCc3ccccn3)c2)c(C)c1` [TCMDC-124786], the “% Inhibition” value was 34.52%.
`COc1ccc(CNCCc2cccs2)cc1-c1ccc(S(=O)(=O)NCCN2CCCC2)s1` [TCMDC-132477] was tested, and the “% Inhibition” value was 85.27%.
`COc1ccc(CN2CCN(CCOC(c3ccc(F)cc3)c3ccc(F)cc3)CC2)c(O)c1` [TCMDC-135694] was tested, and the “% Inhibition” value was 24.37%.
`Cc1ccc(NC(=O)Nc2ccc(Br)cc2)cc1OCCN(C)C` [TCMDC-140087] was tested, and the “% Inhibition” value was -42.58%.
With `NC(=O)c1sc(-n2cnc3ccc(C(=O)NCCN4CCOCC4)cc32)cc1OCc1ccccc1C(F)(F)F` [TCMDC-135181] the “% Inhibition” value was -45.79%.
With `CCc1ccccc1-c1csc(C(=O)NCC2CCN(Cc3ccc(C(C)(C)C)cc3)C2)c1` (centres unmarked) [TCMDC-134448] the “% Inhibition” value was 91.94%.
`COc1ccc2nccc(NCC3(O)CCC(NCc4ccc5c(n4)NC(=O)CS5)CC3)c2n1` (centres unmarked) [TCMDC-134313] was tested, and the “% Inhibition” value was 46.62%.
For `O=C(Nc1cc(F)cc(F)c1)NC1CCN(CCCCCNC(=O)C2CC2c2ccc(Cl)c(Cl)c2)CC1` (centres unmarked) [TCMDC-136252], the “% Inhibition” value was 75.57%.
With `COc1cc2c(cc1CCNCCCCNCCc1cc3c(cc1OC)CCCC3)CCCC2` [TCMDC-137319] the “% Inhibition” value was 108.4%.
`COc1ccc(CCNCCCCCCNCCc2ccccc2Cl)cc1OC` [TCMDC-131273] was tested, and the “% Inhibition” value was 87.94%.
For `COC(=O)c1ccc(CN2CCC(N(Cc3cccc(Oc4ccccc4)c3)S(=O)(=O)c3ccc(NC(C)=O)cc3)CC2)cc1` [TCMDC-139500], the “% Inhibition” value was -7.518%.
For `CN1CCN(CCCN(Cc2cccc(-c3cccc(CNC4CCCC4)c3)c2)C(=O)CCC2CCCC2)CC1` [TCMDC-140555], the “% Inhibition” value was 119.1%.
With `CN1CCN(CC(=O)Nc2ccc(-c3csc(-c4nc5ccccc5[nH]4)c3)cc2)CC1` [TCMDC-132392] the “% Inhibition” value was -27.46%.
`CC1(C)[C@H]2CC[C@@H](CNc3nc(NCCc4cnc[nH]4)nc(Nc4ccc(Oc5ccccc5)cc4)n3)[C@@H]1C2` [TCMDC-139744] was tested, and the “% Inhibition” value was -37.07%.
`Cc1nnnn1-c1ccc(C(=O)N2CCC3(CC2)CN(Cc2ccc(Cl)c(Cl)c2)C(=O)O3)cc1` [TCMDC-141691] was tested, and the “% Inhibition” value was -63.06%.
In the case of `Clc1ccc(CNCCCCCCCNCc2ccc(Cl)c(Cl)c2)cc1Cl` [TCMDC-138075], the “% Inhibition” value was 16.46%.
In the case of `CCn1c(-c2nonc2N)nc2cnc(Oc3cccc(NC(=O)c4ccc(OCCN5CCCC5)cc4)c3)cc21` [TCMDC-135776], the “% Inhibition” value was 8.365%.
`Cc1cc(C)c(O)c(-c2cc(C(=O)Nc3ccc(S(=O)(=O)N4CC(C)OC(C)C4)cc3)[nH]n2)c1` (stereo not drawn) [TCMDC-125184] was tested, and the “% Inhibition” value was -32.33%.
`CN1CC[C@H](N(Cc2ccccc2F)c2ccc(C#N)c(Cl)c2)C1` [TCMDC-137035] was tested, and the “% Inhibition” value was 21.12%.
`COc1cc2c(c(OC)c1OC)C[C@H]1c3c(cc4c(c3-2)OCO4)CCN1C` [TCMDC-138525] was tested, and the “% Inhibition” value was -52.76%.
For `CC(C)CN1CCCN(Cc2cccc(NC(=O)c3ccc(-c4ccccc4)cc3)c2)CC1` [TCMDC-141841], the “% Inhibition” value was -91.11%.
For `CC(c1cccc(S(=O)(=O)NCc2cccc(C(F)(F)F)c2)c1)N1CCC(N2CCCCC2)CC1` (centres unmarked) [TCMDC-133565], the “% Inhibition” value was 5.245%.
`c1ccc(CCNCc2cccc(-c3ccccc3CNCc3ccc4c(c3)OCO4)c2)nc1` [TCMDC-140068] was tested, and the “% Inhibition” value was 70.81%.
In the case of `Clc1ccc(-c2cnc3ccc(NCCc4cccnc4)nn23)cc1` [TCMDC-136680], the “% Inhibition” value was -25.41%.
With `COc1cc2ncnc(NCCc3ccccc3Cl)c2cc1OC` [TCMDC-139495] the “% Inhibition” value was 5.438%.
In the case of `CCN1CCC(N(Cc2ccc(-c3ccc(C(F)(F)F)cc3)cc2)C(=O)Cn2c(CCc3cccc(F)c3F)cc(=O)c3ccc(OCc4ccccc4)cc32)CC1` [TCMDC-141292], the “% Inhibition” value was 107.3%.
In the case of `Cn1cncc1C(=O)Nc1cccc(-c2ccc(-c3nc4ccc(C(F)(F)F)cc4[nH]3)cc2)c1` [TCMDC-137064], the “% Inhibition” value was -23.15%.
`CC(CN(C)C)C(=O)Nc1ccc(-c2ccc(-c3nc4ccc(F)cc4[nH]3)cc2)cc1` (centres unmarked) [TCMDC-136778] was tested, and the “% Inhibition” value was 6.212%.
For `CCN1CCN(c2cc(C)c3cc(NC(=O)c4ccc(C(C)(C)C)cc4)ccc3n2)CC1` [TCMDC-125579], the “% Inhibition” value was -38.88%.
With `Cc1cccc2nc(-c3ccc(-c4ccc(CN5CCOCC5)cc4)cc3)[nH]c12.O=C(O)C(F)(F)F` [TCMDC-133825] the “% Inhibition” value was 20.49%.
`CN(C)c1ccc(C(c2ccc(N(C)C)cc2)c2cc([N+](=O)[O-])ccc2Cl)cc1` [TCMDC-124088] was tested, and the “% Inhibition” value was -4.747%.
With `CN(C)CC(=O)NCC(NCCCNc1cc(=O)c2ccccc2[nH]1)c1cc(Br)cc(Br)c1` (stereo not drawn) [TCMDC-140314] the “% Inhibition” value was -36.64%.
In the case of `Cn1c(=N)cc(-c2cccc(I)c2)c2c(=O)[nH]c(N)nc21` [TCMDC-137835], the “% Inhibition” value was 7.838%.
`C=CCOC(=O)N1CCC(CNCc2cccc(-c3ccc(-c4nc5cccc(C)c5[nH]4)s3)c2)C1.O=C(O)C(F)(F)F` (centres unmarked) [TCMDC-133043] was tested, and the “% Inhibition” value was 63.05%.
With `CCCCNc1cc(NCCCC)c2c(n1)[nH]c1ccccc12` [TCMDC-131827] the “% Inhibition” value was -13.41%.
With `OCCN1CCN(C(=S)Nc2ccccc2)CC1` [TCMDC-123846] the “% Inhibition” value was -8.492%.
`O=C(O)c1ccc2nc(-c3ccccn3)c(-c3ccccn3)nc2c1` [TCMDC-123820] was tested, and the “% Inhibition” value was -4.631%.
For `CCCN(CC(=O)NCCc1ccccc1)c1ccc(C#N)c2ccccc12` [TCMDC-135545], the “% Inhibition” value was -10.84%.
In the case of `c1ccc2c(C3CCN(CCCCOc4ccc5c(c4)CCN(C4CCC4)CC5)CC3)c[nH]c2c1` [TCMDC-136242], the “% Inhibition” value was 103%.
For `Cc1cnc(CN(Cc2ccc(-c3ccc(CNCCc4ccc(S(C)(=O)=O)cc4)cn3)cc2)C(=O)c2nn(-c3ccccc3)nc2C)cn1` [TCMDC-141522], the “% Inhibition” value was -18.48%.
In the case of `COc1ccc2c(N/N=C/c3ccccc3[N+](=O)[O-])cc(C)nc2c1` [TCMDC-142088], the “% Inhibition” value was -15.58%.
With `COc1cc(CNC(=S)NN=C(C)c2ccccn2)cc(OC)c1OC` [TCMDC-137900] the “% Inhibition” value was 55.54%.
For `CC1(CCc2ccccc2)N=C(N)N(Cc2ccccc2)C(=O)C1c1ccc(Cl)c(Cl)c1` (stereo not drawn) [TCMDC-136509], the “% Inhibition” value was 88.15%.
For `O=C(/C=C/c1ccc(-c2nc3cc(F)c(F)cc3[nH]2)cc1)NCc1ccc(Cl)c(Cl)c1` [TCMDC-140462], the “% Inhibition” value was 80.74%.
For `ON=C1CCc2cc(-c3nc(-c4cccc(OCCNCc5ccc(F)cc5)c4)[nH]c3-c3ccncc3)ccc21` [TCMDC-141188], the “% Inhibition” value was 20.84%.
In the case of `CN1CCC(Oc2ccc(CN3CC[C@H](NC(=O)c4cccc(C#N)c4)C3)c3ccccc23)C1` (some centres unmarked) [TCMDC-135277], the “% Inhibition” value was 88.31%.
In the case of `O=C(c1ccc([N+](=O)[O-])o1)N1CCN(c2nc3c(F)cc(F)cc3s2)CC1` [TCMDC-125149], the “% Inhibition” value was 102.2%.
For `CCNc1cc(C)nc(Nc2ccc(NC(=O)c3cccs3)cc2)n1` [TCMDC-124981], the “% Inhibition” value was -23.08%.
